Source: PubChem BioAssay (EPA / NIEHS)
Inconclusive results are not listed. Calls of active or inactive are those of the source. Rule for the calls, unless noted: active = hit-call score of the fitted dose curve at least 0.9, where 1 is the maximum; inconclusive = response in the unintended direction; inactive = score below 0.9.

Legend:
[1] = TOX21_p53_BLA_p2_viability: Viability Assessment in the Tox21 HCT-116 p53 Agonism Beta-lactamase Assay, Phase 2 (AID 2283591);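 note: compound exposure lasted 16 h at 37 °C; actives lower the ATP signal meaning cytotoxicity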
Procedure, shortened: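 HCT-116 p53-bla cells (4000/well) rested 5 h at 37C, then received compounds in DMSO (217-fold dilution) for 16 h at 37C, 5% CO2. After the CCF4 read, CellTiter-Glo was added; ATP luminescence was read after 30 min at room temperature.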

[2] = TOX21_p53_BLA_p3_viability: Viability Assessment in the Tox21 HCT-116 p53 Agonism Beta-lactamase Assay, Phase 3 (AID 2283593);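 note: cells exposed to compound for 16 h before reading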
Procedure, shortened: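 HCT-116 cells (4000/well) rested 5 h at 37C, then got DMSO compounds by pin tool (217-fold dilution) for 16 h at 37C, 5% CO2. After the bla read, CellTiter-Glo was added and luminescence read at 30 min, room temperature.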

[3] = target: Cellular tumor antigen p53 (Homo sapiens) (UniProt P04637); experiment: TOX21_p53_BLA_p3_ratio: Tox21 HCT-116 p53 Agonism Beta-lactamase Assay, Ratio, Phase 3 (AID 2283596)
Cellular tumor antigen p53 (Homo sapiens), sequence (P04637 whole entry, looked up): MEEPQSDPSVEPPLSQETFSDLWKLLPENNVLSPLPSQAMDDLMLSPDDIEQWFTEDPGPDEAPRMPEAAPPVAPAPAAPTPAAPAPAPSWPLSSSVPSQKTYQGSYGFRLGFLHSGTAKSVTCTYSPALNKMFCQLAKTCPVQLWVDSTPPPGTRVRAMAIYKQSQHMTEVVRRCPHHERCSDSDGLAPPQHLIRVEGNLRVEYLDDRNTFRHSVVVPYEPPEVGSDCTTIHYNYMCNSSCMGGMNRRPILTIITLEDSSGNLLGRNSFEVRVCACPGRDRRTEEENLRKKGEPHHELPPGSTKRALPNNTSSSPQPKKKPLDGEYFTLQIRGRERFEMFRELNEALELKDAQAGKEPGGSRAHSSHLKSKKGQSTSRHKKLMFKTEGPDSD
Procedure, shortened: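 Cells were seeded at 4000/well, rested 5 h at 37C, then dosed with DMSO compound solutions (217-fold dilution) for 16 h. CCF4-AM substrate was loaded for 2 h at room temperature, and the 460/530 nm emission ratio was fitted for gain of signal versus DMSO.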

[4] = target: Cellular tumor antigen p53 (Homo sapiens) (UniProt P04637); experiment: TOX21_p53_BLA_p5_ratio: Tox21 HCT-116 p53 Agonism Beta-lactamase Assay, Ratio, Phase 5 (AID 2283599)
Procedure, shortened: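 HCT-116 cells carrying a p53-inducible beta-lactamase reporter were seeded at 4000 cells/well and dosed after 5 h with compound in DMSO (217-fold dilution). After 16 h at 37C, CCF4-AM substrate was added for 2 h, and the 460/530 nm emission ratio was scored as gain-of-signal versus DMSO.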

[5] = TOX21_p53_BLA_p5_viability: Viability Assessment in the Tox21 HCT-116 p53 Agonism Beta-lactamase Assay, Phase 5 (AID 2283600)
Procedure, shortened: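 Workflow: seed 4000 cells per well, wait 5 h, add compounds (DMSO, 217-fold dilution), incubate 16 h, load CCF4-AM 2 h, add CellTiter-Glo, read luminescence after 30 min.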

[6] = target: Cellular tumor antigen p53 (Homo sapiens) (UniProt P04637); experiment: TOX21_p53_BLA_p4_ratio: Tox21 HCT-116 p53 Agonism Beta-lactamase Assay, Ratio, Phase 4 (AID 2283601)
Procedure, shortened: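 HCT116 cells carrying an inducible beta-lactamase reporter were plated at 4000 cells/well, rested 5 h, then exposed to compounds in DMSO (217-fold dilution) for 16 h at 37C. CCF4-AM substrate was loaded 2 h at room temperature; 460/530 nm emission ratio scored gain-of-signal versus DMSO.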

[7] = CCTE_Deisenroth_AIME_96WELL_CTox_Active: Cytotoxicity Assessment (CTOX) in CCTE's 96-well Estrogen Receptor Transactivation Assay with AIME metabolic competence (metabolism positive), Deisenroth Lab (AID 2284028)
Procedure, shortened: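 Cytotoxicity in VM7Luc4E2 breast cells after 24 h exposure to medium from a 2 h metabolic pre-incubation with induced rat hepatic S9 in alginate microspheres; fluorescent live-cell protease readout, 10-point series 0.002–200 uM, n=4.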

[8] = CCTE_Deisenroth_AIME_96WELL_CTox_Inactive: Cytotoxicity Assessment (CTOX) in CCTE's 96-well Estrogen Receptor Transactivation Assay without AIME metabolic competence (metabolism negative), Deisenroth Lab (AID 2284029)
Procedure, shortened: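 Metabolism-negative mode: alginate-water lids without rat S9, 2 h pre-incubation of 10-point series (0.002 - 200 uM). Conditioned medium on VM7Luc4E2 cells 24 h; loss of fluorescent live-cell protease signal marks cytotoxicity.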

[9] = CCTE_Harrill_HTTr_Viability_MCF7: CCTE's 6-hour Cell Viability Assessment for the High-Throughput Transcriptomics (HTTr) Platform, in MCF-7 cells cultured in DMEM + 10% fetal bovine serum, Harrill Lab (AID 2284010; active = hit-call score of the fitted dose curve at least 0.9, where 1 is the maximum; inactive = score below 0.9)
Procedure, shortened: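 Propidium iodide exclusion, imaged by high-content analysis, gauged viability after a six-hour exposure across eight concentrations. Cells were MCF-7 grown in DMEM with 10% fetal bovine serum; fits run in both directions against DMSO.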

[10] = CCTE_Harrill_HTTr_Apoptosis_MCF7: CCTE's 6-hour Apoptosis Assessment for the High-Throughput Transcriptomics (HTTr) Platform, in MCF-7 cells cultured in DMEM + 10% fetal bovine serum, Harrill Lab (AID 2284011; active = hit-call score of the fitted dose curve at least 0.9, where 1 is the maximum; inactive = score below 0.9)
Procedure, shortened: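 MCF-7 (DMEM + 10% FBS), 384-well; 8-pt dilution series, 6 h chemical exposure; caspase-3/7 activation via CellEvent Caspase 3/7 Green, HCI; bidirectional fit vs DMSO.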

[11] = CCTE_Harrill_HTTr_CellCount_MCF7: CCTE's Cell Proliferation Assessment for the High-Throughput Transcriptomics (HTTr) Platform, Harrill Lab (AID 2284012);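 note: cells exposed to compound for six hours; intended direction is loss of nuclei count meaning fewer cells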
Procedure, shortened: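 Cell count from high-content imaging of Hoechst-labeled nuclei serves as viability/growth readout. Chemicals were applied to MCF-7 cells in eight concentrations for six hours, with fitting in both directions relative to DMSO.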

Measured: outcome

CC(COC(=O)c1ccccc1)OC(=O)c1ccccc1 (stereo not given)
inactive: [1] | [2] | [3] | [4] | [5] | [6]

Brc1c(NC2=NCCN2)ccc2nccnc12
inactive: [1] | [2] | [3] | [4] | [5] | [6]

[O]=[Mo](=[O])=[O]
inactive: [1] | [2] | [3] | [5]

COc1ccc2[nH]c(S(=O)Cc3ncc(C)c(OC)c3C)nc2n1 (stereo not given)
inactive: [1] | [2] | [3] | [6]

C[n+]1ccccc1/C=N/O
inactive: [1] | [2] | [3] | [5]

CC(C)(c1ccccc1)c1ccccc1
not listed: [5] | [9] | [10] | [11]
inactive: all other assays above

C1CCCC1
inactive: [1] | [2] | [3] | [4] | [5] | [6]

NCC1CCC(C(=O)O)CC1 (stereo not given)
inactive: [1] | [2] | [3] | [4] | [6]

C=CCN1CCCC1CNC(=O)c1cc(S(N)(=O)=O)cc(OC)c1OC (stereo not given)
inactive: [1] | [2] | [3] | [4] | [6]

CN1CCN(c2c(F)cc3c(=O)c(C(=O)O)cn(CCF)c3c2F)CC1
inactive: [1] | [2] | [3] | [4] | [6]

CSCCC(N)C(=O)O (stereo not given)
inactive: [1] | [2] | [3] | [4] | [6]

CCC[C@H](N[C@@H](C)C(=O)N1[C@H](C(=O)O)C[C@@H]2CCCC[C@@H]21)C(=O)OCC
not listed: [4] | [7] | [8]
inactive: all other assays above

OCCOCC#CCOCCO
inactive: [1] | [2] | [3] | [5] | [6]

FC(F)(F)C(Cl)Br (stereo not given)
inactive: [1] | [2] | [3] | [4] | [6]
